Marburg entry inh = qHTS for inhibitors of binding or entry into cells for Marburg Virus. Marburg virus pseudotyped entry inhibition, cell reporter. hit rate 1.8% among 300,000. AID 540276, 2011. Potency, µM (titrated, usually from 37.8 µM), for inactives: top-dose activity change, negative = inhibition, actives largely listed as inhibitors; calls by dose curve; tested in HEK293 cells; further: potency means the concentration at half of the fitted maximal effect; on the % scale 0 is the no-effect control and ±100 the full control effect
LASV entry inh = qHTS for Inhibitors of binding or entry into cells for Lassa Virus; Potency, µM (series often up to 37.9 µM), for the others: top-dose activity change, negative = inhibition, hits mostly inhibitors; Lassa virus pseudotype entry inhibition, cell reporter; hit rate 1.2% among 300,000; calls by dose curve; tested in HEK293 cells; further: potency means the concentration at half of the fitted maximal effect; on the % scale 0 is the no-effect control and ±100 the full control effect; nearly all actives have a fitted effect of over 50% in size
Pf growth 48h = Primary qHTS for delayed death inhibitors of the malarial parasite plastid, 48 hour incubation; P. falciparum luciferase growth in erythrocytes, 48 h; Potency, µM (titrated, usually from 28.7 µM), for the others: at the highest dose activity change, negative = inhibition, most hits filed as inhibitors; hit rate 5.9% among 310,000; further: potency means the concentration at half of the fitted maximal effect; on the % scale 0 is the no-effect control and ±100 the full control effect
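Firefly luciferase activity from engineered P. falciparum reports growth; inhibitors lower the luminescent signal. Cultures contained 2% hematocrit erythrocytes at 0.1% final parasitemia.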
Shiga toxin inh = A qHTS for Small Molecule Inhibitors of Shiga Toxin | Vero cells, Shiga toxin protein synthesis inhibition reporter | inhibition, % at 38.7 µM | hit rate 9.2% among 290,000; in the data active means inhibition mostly above about 28%, no sharp cut-off; inactive means mostly below about 43%; further: 0% is about no effect
Cycloheximide cs = Cycloheximide Counterscreen for Small Molecule Inhibitors of Shiga Toxin; hit rate 12% among 300,000; max response, %; cell reporter, cycloheximide protein synthesis inhibition counterscreen; in the data active means max response mostly above about 13%, no sharp cut-off; inactive means mostly below about 14%; further: read at 38.3 µM for the half of the compounds with a filed dose; 0% is about no effect
Pf growth 96h = Primary qHTS for delayed death inhibitors of the malarial parasite plastid, 96 hour incubation; P. falciparum luciferase reporter growth, 96 h; Potency, µM (top dose mostly 28.7 µM), for inactives: at the top dose activity change, negative = inhibition, usual class: inhibitors; hit rate 6.9% among 320,000; AID 504834, 2011; further: potency means the concentration at half of the fitted maximal effect; on the % scale 0 is the no-effect control and ±100 the full control effect
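Parasite growth measured via integrated firefly luciferase reporter in P. falciparum. Infected erythrocytes at 2% hematocrit, 0.05% parasitemia final were treated 96 hours at 37 C under 5% CO2, and luminescence was read.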
The depositor's hits bear a star; i = inactive; ? = inconclusive; / = not tested or not shown; [ ] = dose if it differs, or a comment. An excerpt weighted towards active compounds, which were near 19% of everything screened. Unless noted, the call rests on the fitted dose curve; in most records, active means well fitted inhibition curve with a large enough effect; inconclusive means small, poorly fitted or top-dose-only effect, or another doubt; inactive means no such curve, though single readings can be large or run the other way.

SMILES	Marburg entry inh	LASV entry inh	Pf growth 48h	Shiga toxin inh	Cycloheximide cs	Pf growth 96h
Cc1ccc(C(=O)N2CCN(c3ccc([N+](=O)[O-])c(NCc4cccnc4)c3)CC2)cc1	?	?	8.3µM*	13	-6	3.7µM*
CCOC(=O)C1=C(C)NC2=C(C(=O)CC(c3cccs3)C2)C1c1cccs1 (stereo not drawn)	?	?	4.1µM*	2	-3	?
CC(C)C(NC(=O)CCN1C(=O)c2ccccc2C1=O)c1ccccc1 (stereo not drawn)	?	?	-3%	-6	-2	41%
Oc1ccc(-c2nc3ccc4ccccc4c3c3c2CCC3)cc1O	?	?	15µM*	13	23	6%
COc1ccccc1NC(=O)Nc1ccccc1SC	2%[46.1 µM]	-7%	-2%	35	1	42%
COc1ccc2c(c1)O/C(=C\c1ccco1)C2=O	-11%[46.1 µM]	-4%	126%	38	30*	114%
CCOC(=O)c1c(C2COc3ccccc3O2)csc1N (stereo not drawn)	-29%	1%	/	4	5	/
Cc1ccc(C(=O)N(Cc2ccc(N(C)C)cc2)Cc2ccco2)cc1	2%[46.1 µM]	?	/	/	/	/
O=C(CCc1ccc(S(=O)(=O)N2CCOCC2)cc1)OCc1nc2ccccc2s1	0%	6%	59%	109*	73*	?
O=C(NCC(=O)N(c1cccc(F)c1)C(C(=O)NC1CCCC1)c1ccco1)c1ccco1 (stereo not drawn)	-7%[46.1 µM]	0%	1%	-11	-4	-22%
COc1cccc(NS(=O)(=O)c2ccc3[nH]cc(C(=O)NCCN4CCOCC4)c(=O)c3c2)c1	-6%	5%	13µM*	11	-6	7%
CCc1ccccc1NC(=S)N(Cc1ccco1)C(C)c1cccs1 (stereo not drawn)	?	-25%[46.1 µM]	14%	-3	10	?
C/C(N)=C(/C#N)C(=O)CSc1nc2ccccc2c(=O)n1-c1ccc(C)c(Cl)c1	?	-21%	-13%	-11	1	-12%
COC(=O)c1ccccc1NC(=O)c1ccc2c(Cl)c3c(nc2c1)CCCC3	4%[46.1 µM]	7%[46.1 µM]	/	/	/	/
C=CCOc1ccc(/C=N/NC(=O)C2CCCC2)cc1OCC	/	/	2%	1	-2	?
Cc1cc(-c2ccc(C(C)C)c(S(=O)(=O)Nc3cc(C)on3)c2)on1	/	/	17%	2	-1	13µM*
O=C(NCc1ccc(F)cc1)c1c(O)nc2ccccn2c1=O	19%[46.1 µM]	/	/	/	/	/
Cc1cc(C(=O)N/N=C/c2ccc([N+](=O)[O-])s2)c2ccccc2n1	?	?	4.7µM*	1	-2	6%
CN(Cc1ccccc1)C1=CC(=[N+]2CCCCC2)CC(C)(C)C1	/	/	0.37µM*	-4	8	0.33µM*
COCCN(C(=O)CSc1nnc(-c2cccc(OC)c2)n1C)c1c(N)n(Cc2ccccc2)c(=O)[nH]c1=O	/	/	19%	13	1	-4%
COc1ccc(NC(=O)COC(=O)c2c(F)cccc2Cl)cc1OC	/	/	128%	76*	41*	175%
CCC(C)(C)c1ccc(OC(=O)c2cccnc2Cl)cc1	8%[46.1 µM]	24%	?	124*	38*	27%
Cc1c(Cl)cccc1N1C(=O)CC(NNC(=O)c2cccnc2)C1=O (stereo not drawn)	-9%	6%	8%	-7	1	i
Cc1nn(-c2ccccc2)c2sc(C(=O)c3c(N)n(C)c(=O)n(C)c3=O)cc12	-10%	-17%	1.5µM*	16	7	?
N#C/C(C(=O)c1ccccc1)=C1/SC=C(N)N1c1ccccc1	/	/	?	122*	39*	/
SMILES	Marburg entry inh	LASV entry inh	Pf growth 48h	Shiga toxin inh	Cycloheximide cs	Pf growth 96h
Cc1cnc(NC(=O)C(C)N2C(=O)C3CC=CCC3C2=O)s1 (stereo not drawn)	17%	11%	-1%	-3	-3	?
O=C(NCCc1ccccc1)C(NS(=O)(=O)c1cccc2nsnc12)c1ccccc1 (stereo not drawn)	-9%	-1%	?	-3	-5	?
O=C1/C(=C/c2cccc([N+](=O)[O-])c2)CCc2ccccc21	?	-18%	34%	57*	59*	?
CC1=Nc2cc(C(=O)N3CCCC3)ccc2Sc2ccc(C)cc21	/	/	9.3µM*	3	12	?
CCCOc1ccccc1OCC(=O)Nc1cc(Cl)ccc1-n1cncn1	-27%	?	12µM*	/	/	9.3µM*
CC(=O)NC1=NN(C(C)=O)C(C)(c2ccc(C)o2)S1 (stereo not drawn)	5%[46.1 µM]	-22%[46.1 µM]	20%	22	19*	-16%
COC(=O)C1=C(c2ccccc2OCc2ccccc2)C[C@@H]2CC[C@H]1N2C(=O)NCCOc1ccccc1Cl	1%	/	5.2µM*	/	/	?
O=C(NC1(O)C(=O)c2ccccc2C1=O)c1ccc(C(F)(F)F)cc1	0%	?	100%	-2	2	84%
FC(F)(F)c1ccc(-c2noc(CN3CCCN(C4CCCCC4)CC3)n2)cc1	/	/	?	-15	-1	9.3µM*
CC(=O)Nc1ccc(Nc2ncnc3c2c(-c2ccccc2)cn3-c2ccc(C)c(Cl)c2)cc1	/	-25%[46.1 µM]	/	/	/	/
COc1ccc(-c2c(C#N)c(N)nc3c2CCC3)cc1	/	/	?	15	20*	4%
COc1ccc(-n2c(-c3ccc(Br)cc3)nc(=S)c3c2CCCC3)cc1	-1%	27%	7%	-4	1	?
Cc1nnsc1-c1nc2ccccc2[nH]1	-4%[46.1 µM]	-22%	12%	16	1	?
Clc1ccc(-c2noc(CCCOc3ccccc3)n2)cc1	1%	-6%	7%	6	8	0%
O=C(O)c1ccc(O)cc1	/	/	/	-8	-3	/
Cc1ccccc1C(=O)NNc1ccc([N+](=O)[O-])cc1	-9%	10%	31%	-3	-1	40%
Cc1nc(SCC(=O)Nc2cccc(S(=O)(=O)N3CCOCC3)c2)nc(C)c1C	?	-24%[46.1 µM]	/	/	/	/
CCS(=O)(=O)N1CCC(C(=O)NCc2cccnc2)CC1	0%	1%	35%	-4	5	50%
COc1cccc(N2CCN(C(=O)CCn3nc(C)c(S(=O)(=O)N4CCCC4)c3C)CC2)c1	/	15%[46.1 µM]	/	/	/	/
